Compounds with a hit are over-represented: about 11% of the library has one in this group of screens.
L3MBTL1 block = qHTS Assay for the Inhibitors of L3MBTL1 | Potency, µM (series often up to 57.1 µM), without a hit: at the highest dose activity, negative = inhibition, hits mostly inhibitors | Lethal(3)malignant brain tumor-like protein 1 (Homo sapiens), Q9Y468 | AlphaScreen L3MBTL1–H3K9me1 peptide binding | hit rate 0.66% among 230,000; also: % is scaled to controls: 0 for no effect and ±100 for the full control effect; nearly all actives have a fitted effect of over 60% in size
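First, the protein-peptide complex forms for 30 min at room temperature (L3MBTL1 50 nM, biotinylated H3K9me1 peptide 75 nM). Next, compounds are pin-transferred and incubated 30 min. Finally, AlphaScreen beads are added and read after 30 min.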
HP1b chromo inh = HTS for Inhibitors of HP1-beta Chromodomain Interactions with Methylated Histone Tails. Chromobox protein homolog 1 (Homo sapiens), P83916. AlphaScreen HP1-beta / biotin-H3K9me3 peptide binding. hit rate 0.56% among 390,000. Potency, µM (series often up to 114 µM), without a hit: at the highest dose activity change, negative = inhibition, hits mostly inhibitors; also: nearly all actives have a fitted effect of over 70% in size
Target sequence (P83916 whole entry, looked up): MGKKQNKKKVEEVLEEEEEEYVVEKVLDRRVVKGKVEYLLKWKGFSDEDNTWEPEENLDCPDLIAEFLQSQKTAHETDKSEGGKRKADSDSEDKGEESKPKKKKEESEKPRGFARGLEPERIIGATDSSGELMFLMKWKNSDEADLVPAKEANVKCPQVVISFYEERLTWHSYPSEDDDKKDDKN
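Compound inhibition of the preformed complex between 50 nM HP1-beta and 50 nM biotinylated H3K9me3 peptide was read by AlphaScreen. Buffer was PBS pH 7.4 with 0.01% Tween-20. Incubations ran 30 min at room temperature, with 10 ug/mL donor/acceptor beads.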
G9a block = qHTS Assay for Inhibitors of Histone Lysine Methyltransferase G9a. Histone-lysine N-methyltransferase EHMT2 (Homo sapiens), Q96KQ7. G9a H3K9 monomethylation, AlphaScreen, 2 h. Potency, µM (series often up to 102 µM), without a hit: top-dose activity, negative = inhibition, hits mostly inhibitors. hit rate 8.8% among 350,000; also: % is scaled to controls: 0 for no effect and ±100 for the full control effect; nearly all actives have a fitted effect of over 75% in size
Target sequence (Q96KQ7 913-1193 limits assumed): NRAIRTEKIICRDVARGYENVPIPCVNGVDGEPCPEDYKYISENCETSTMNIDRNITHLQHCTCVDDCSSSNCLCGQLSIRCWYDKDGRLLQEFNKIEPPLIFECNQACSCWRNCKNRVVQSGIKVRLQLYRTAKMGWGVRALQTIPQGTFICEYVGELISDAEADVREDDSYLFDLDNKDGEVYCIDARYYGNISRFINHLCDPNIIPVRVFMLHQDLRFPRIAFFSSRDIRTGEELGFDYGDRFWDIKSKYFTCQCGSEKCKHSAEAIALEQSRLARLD
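AlphaScreen detection with an anti-monomethyl H3K9 antibody quantified product after a 2 h room-temperature reaction containing 500 nM biotinylated H3K9 peptide, 20 µM SAM and 20 nM enzyme, which had been preincubated 15 min with compound.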
BAZ2B inh = qHTS Assay for Inhibitors of BAZ2B; Bromodomain adjacent to zinc finger domain protein 2B (Homo sapiens), Q9UIF8; AlphaScreen BAZ2B-H3K14Ac peptide displacement; Potency, µM (series often up to 114 µM), without a hit: top-dose activity change, negative = inhibition, most hits filed as inhibitors; hit rate 4.4% among 360,000; AID 504333, 2011; also: % is scaled to controls: 0 for no effect and ±100 for the full control effect; nearly all actives have a fitted effect of over 60% in size
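Compounds, titrated to a top concentration of 110 uM, were incubated 30 min at room temperature with preformed BAZ2B/acetyl-K14 H3 peptide complex (50 nM each). Proximity signal was measured by AlphaScreen after 20 min with beads.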
JMJD2A Tudor inh = qHTS Assay for Inhibitors of JMJD2A-Tudor Domain | hit rate 4.4% among 390,000 | AlphaScreen JMJD2A-Tudor / H3K4me3 peptide binding | Potency, µM (titrated, usually from 114 µM), for the others: at the top dose activity change, negative = inhibition, actives largely listed as inhibitors; also: % is scaled to controls: 0 for no effect and ±100 for the full control effect; nearly all actives have a fitted effect of over 50% in size
An asterisk follows results filed as active; ? = inconclusive; / = not tested or not shown; [ ] = remark or other dose. Calls follow the shape of the dose curve; as a rule, active = well fitted inhibition curve with a large enough effect; inconclusive = small, poorly fitted or top-dose-only effect; inactive = no such curve, though single readings can be large or run the other way. Potency is read from the fitted curve at half-maximal effect.

SMILES	L3MBTL1 block	HP1b chromo inh	G9a block	BAZ2B inh	JMJD2A Tudor inh
Fc1ccccc1/C=N/n1cc(-c2ccccc2)[nH]c1=S	/	11.8%	?	-23.5%	12.6µM*
COc1ccc(N2CCN(S(=O)(=O)CCNC(=O)COc3ccccc3C)CC2)cc1	3.5%	8.0%	44.7µM*	?	-33.1%
COC(=O)c1cccc(NC(=O)COc2cccc([N+](=O)[O-])c2)c1	-9.6%	24.9%	?	-27.3%	-13.6%
COc1cc(/C=N/Nc2ccc(Cl)c(C(=O)O)c2)ccc1OCC(=O)N1C(C)CCCC1C (stereo not drawn)	-19.7%	28.5%	50.1µM*	-22.9%	-11.3%
CCOC(=O)c1sc(Nc2ccc(Br)cc2)nc1C	5.8%	8.9%	?	-25.6%	56.2µM*
CC(C)(C)c1csc(NC(=O)Cn2c(=O)oc3ccccc32)n1	-9.0%	-27.5%	11.2µM*	-20.4%	6.2%
O=[N+]([O-])c1ccc(COc2ccc(CNc3ccccc3)cc2)cc1	-4.1%	28.0%	8.4%[59 µM]	?	-9.7%
COc1ccc(NC(=O)CC2C(=O)N(Cc3ccccc3)C(=S)N2CCN2CCOCC2)cc1 (stereo not drawn)	-8.0%	14.2%	-4.8%	-35.3%	-21.8%
Cc1cc(NS(=O)(=O)c2ccc(NC(=S)NC(=O)c3ccc(F)cc3)cc2)no1	-0.5%	-3.2%	-26.5%[59 µM]	2.8%	-12.9%
Cn1nnnc1SCCCNCc1cc(Br)ccc1OCc1ccccc1	/	41.2%	-24.6%[59 µM]	?	-6.3%
COc1ccc(C)cc1NC(=O)C(=O)NCCc1csc2nc(-c3ccccc3F)nn12	/	14.9%[57 µM]	6.5%[59 µM]	0.3%	-19.8%
Cc1ccc(S(=O)(=O)N2CCC(C(=O)OCC(=O)N(CCC#N)c3ccc(F)cc3)CC2)cc1C	1.6%	17.5%	-6.9%	12.1%	-21.2%
COc1ccc(-c2nc(CN3CCN(c4cc(C)nc(C)c4)CC3)c(C)o2)c2ccccc12	6.2%	6.7%	/	-6.8%	-35.0%
Cc1ccccc1C(=O)/C(C#N)=N/Nc1c(C)n(C)n(-c2ccccc2)c1=O	-18.8%	19.3%	-6.5%[59 µM]	50.1µM*	50.1µM*
CCOc1ccccc1NC(=O)CSc1nc2c(oc3ccccc32)c(=O)n1-c1ccc(C)c(C)c1	/	-9.3%	-28.1%[59 µM]	-8.5%	-18.2%
Cc1nc2cc(NCc3ccc(Cl)cc3)ccc2n1C	-6.9%	-0.3%	/	-38.7%	?
C=CCn1c(-c2ccc3ncccc3c2)n[nH]c1=S	/	7.8%	7.94µM*	4.8%	7.08µM*
O=C1C=CC(=O)N1N(c1ccccc1)c1ccccc1	-0.2%	?	1.78µM*	31.6µM*	17.8µM*
Cc1c(C#N)c(O)n(CCO)c(=O)c1N=Nc1ccc2c(c1)COC2=O	/	-18.0%	50.1µM*	-17.5%	-34.4%
O=C(CCn1c2c(c3ccccc31)CCCC2)NNC(=O)c1ccccc1C(=O)O	-20.1%	4.0%	/	70.8µM*	-28.0%
CCCCN1C(=O)C2(NNc3ccccc3O2)c2ccccc21 (stereo not drawn)	/	-23.1%	?	44.7µM*	?
FC(F)(F)c1ccccc1NC(=S)N1CCCCCC1	/	51.0%	/	-1.1%	-11.0%
Brc1ccc2c(c1)OCCOCCOCCOCCOCCO2	-2.7%	35.4%	8.6%[59 µM]	-0.1%	3.4%
Cc1ccc(C)c(NC(=O)NCc2ccccn2)c1	/	26.4%	/	6.4%	-12.9%
COc1cc(C(c2c(C)[nH][nH]c2=O)c2c(C)[nH][nH]c2=O)cc([N+](=O)[O-])c1O	/	?	?	?	44.7µM*
SMILES	L3MBTL1 block	HP1b chromo inh	G9a block	BAZ2B inh	JMJD2A Tudor inh
COC(=O)COc1ccc2c(c1)O/C(=C\c1cccc([N+](=O)[O-])c1)C2=O	/	21.9%	17.5%	-0.6%	-11.4%
CCOC(=O)c1c(C)oc2c1c(C(c1cccnc1)N1CCOCC1)c(O)c1ccccc12 (stereo not drawn)	-15.1%	?	3.98µM*	39.8µM*	79.4µM*
CCOC(=O)c1c(C)c(C(=O)NCc2ccco2)c(C)n1Cc1ccccc1	-1.3%	-31.0%	?	?	35.5µM*
CCCCCCOc1ccc(C2C(=O)N(C3CCCCC3)CC(=O)N2C2CCCCC2)cc1 (stereo not drawn)	/	15.5%	3.7%[59 µM]	0.1%	-7.0%
Cc1cc(O)ccc1Nc1nc2ccccc2nc1Nc1ccc(O)cc1C	-11.0%	-17.3%	4.47µM*	50.1µM*	89.1µM*
COc1ccc(CCN(C)Cc2c(O)ccc3ccccc23)cc1OC	/	-17.3%	8.91µM*	-6.6%	50.1µM*
COc1ccccc1N=Nc1ccc(O)c2ncccc12	/	10µM*	44.7µM*	20µM*	44.7µM*
COc1ccc(Nc2nc(C#N)nc(NC3CCCC3)n2)cc1	/	/	/	/	-28.8%
OCCN1CCN(c2ncnc3c2c(-c2ccccc2)cn3-c2ccc(Br)cc2)CC1	/	-33.3%	35.5µM*	44.7µM*	35.5µM*

Screens from PubChem.
